Source: PubChem
Vaccinia Venus: inhibitors of vaccinia virus (Venus reporter). 330,000 tested, 0.46% active. Potency, µM (highest dose often 36.5 µM), for inactives: at the top dose activity change, negative = inhibition, most hits filed as inhibitors. Vaccinia virus Venus reporter expression, fluorescence; calls by dose curve; tested in A549 cells; note: potency is the fitted concentration of half-maximal effect; nearly all actives have a fitted effect of over 30% in size
VACV mCherry inh: vaccinia inhibition (mCherry reporter) | Vaccinia virus mCherry reporter infection, fluorescence | Potency, µM (titrated, usually from 36.5 µM), for inactives: at the highest dose activity change, negative = inhibition, usual class: inhibitors | 310,000 tested, 0.63% active; calls by dose curve; tested in A549 cells; note: potency is the fitted concentration of half-maximal effect; nearly all actives have a fitted effect of over 35% in size
FMDV inh: blocks foot and mouth disease virus | AID 1159524 | FMDV antiviral cell-based qHTS | Potency, µM (titrated, usually from 57.9 µM), without a hit: at the highest dose activity change, negative = inhibition, usual class: inhibitors | 410,000 tested, 1.2% active; calls by dose curve; tested in HEK293T cells; note: read-out not given here; potency is the fitted concentration of half-maximal effect; nearly all actives have a fitted effect of over 45% in size
HCMV inh: human cytomegalovirus inhibition | activity change, negative = inhibition, % at 57.5 µM | HFF cells, HCMV-luciferase reporter, 72 h; stronger effect = lower value | AID 1259415 | 410,000 tested, 4.5% active; in the data active = activity change below about -60%; inconclusive = no clear call, values can overlap the other calls; inactive = above about -39%
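Luciferase read-out from HCMV-luciferase-infected HFFs (MOI 1 PFU/cell) 72 h post infection at 37C; compounds added after 16 h cell attachment; activity normalized between buffer-only basal and Salinomycin (10uM) inhibitor controls.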
Sm TGR block: S. mansoni TGR enzyme inhibition. Q962Y6. purified TGR, DTNB reduction, TNB absorbance 405 nm. Potency, µM (doses to about 114 µM), for the others: at the highest dose activity change, negative = inhibition, most hits filed as inhibitors. 360,000 tested, 3% active; note: potency is the fitted concentration of half-maximal effect; nearly all actives have a fitted effect of over 60% in size
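First, TGR (20 nM dispensed) and NADPH were mixed with compound. Second, a 15 min room-temperature incubation followed. Third, further NADPH and then DTNB were added to start the reaction. Finally, TNB absorbance was monitored kinetically.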
HCV inhibitor: inhibitors of hepatitis C virus infection; Huh7.5.1 HCVcc-Cre infection, luciferase reporter, 44 h; 340,000 tested, 3.4% active; Potency, µM (highest dose often 41.8 µM), inactives show top-dose activity change, negative = inhibition, most hits filed as inhibitors; note: potency is the fitted concentration of half-maximal effect
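Infectious HCV cell culture screen: compound-treated cells (1,000/well, pre-plated 4 h) are infected with HCVcc-Cre at roughly 0.5 moi and grown 44 h. Infection is quantified by luciferase signal after 15 min substrate incubation at room temperature.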
Active calls of the source: *; i = inactive; ? = inconclusive; . = not tested or not shown; [ ] = remark or other dose. Hits are enriched below; roughly 9.3% of the tested compounds scored in any of these assays. Unless noted, calls come from the whole dose curve; as a rule, active = well fitted curve in the direction sought with a large enough effect; inconclusive = small, poorly fitted or top-dose-only effect, or another doubt; inactive = no such curve, though single readings can be large; an effect the other way counts as inactive or inconclusive. % is set by controls: 0 for no effect and ±100 for the full control effect.

SMILES	Vaccinia Venus	VACV mCherry inh	FMDV inh	HCMV inh	Sm TGR block	HCV inhibitor
COc1ccc(C(C)=O)cc1COC(=O)c1cccnc1Cl	-5%	-6%	-8%	-9	13µM*	11µM*
O=S(=O)(Nc1ccc2ccccc2n1)c1ccccc1Cl	.	.	85%	-7	3%	2%
CC(C)COc1ccc(CNC(=S)NCc2ccccc2)cc1	-23%	-24%	.	-82*	5%	?
Cc1oc(-c2cccc(Cl)c2)nc1CN1CCC(C(=O)NCC2CCCO2)CC1 (configuration not stated)	.	.	-10%	4	1%	13%
Cc1ccccc1NC(=O)c1ccc(CN2CCc3ccccc3C2)cc1	?	.	?	?	0%	?
O=[N+]([O-])c1ccc(C[n+]2cccc3ccc4cccnc4c32)cc1	?	?	-17%	-96*	0%	?
COc1ccc(C(=O)N(C)Cc2ccc(C)o2)cc1OC1CCN(C(C)=O)CC1	-22%	-11%	18%	14	25µM*	7%
COc1ccccc1Nc1nn2c(=O)c3ccc(C(=O)NCCCOC(C)C)cc3nc2s1	?	?	?	?	-3%	.
CC1C(=O)N(Cc2cn(CC3CCCCC3)nn2)CCS(=O)(=O)N1Cc1ccc(-c2ccc(Cl)cc2)cc1 (configuration not stated)	11µM*	?	?	.	.	.
COc1cc(OC)cc(C(=O)Nc2ccc3c(c2)CCCN3C(=O)c2cccs2)c1	-12%	-17%	?	-77*	0%	14µM*
S=C(NCc1ccco1)Nc1ccc(Oc2ccc(Cl)cc2)cc1	-11%[7.34 µM]	i[7.34 µM]	-6%	-60*	-12%	9%
COC(=O)CCCC1=CC2=C(c3ccccc3)C(=O)C(C)(OC(=O)C3CCCC3)C(=O)C2=CN1Cc1ccc(OC)cc1 (configuration not stated)	-13%	i	2%	6	22µM*	5%
CC1CCCN(C(=O)c2ccc(S(=O)(=O)N3CCC(c4nc5ccccc5s4)CC3)cc2)C1 (configuration not stated)	-20%	-26%	.	?	.	10µM*
Clc1ccc(C(c2ccc(Cl)cc2)C(Cl)(Cl)Cl)cc1	-21%	-17%	3.5µM*	.	.	.
COc1ccccc1NC(=O)CSc1nc2ccccc2c2nc(-c3ccccc3)nn12	4%	-6%	-25%	-14	7%	.
Cc1ccc(S(=O)(=O)Cn2nnnc2CN(Cc2ccco2)CC2CCCO2)cc1 (configuration not stated)	-13%	-25%	-14%	0	28µM*	12%
COc1ccc(CN(C)C(=O)CCl)cc1	-18%	?	?	0	22µM*	?
Cc1sc2ncnc(N3CCN(S(=O)(=O)c4ccc(Br)cc4)CC3)c2c1C	-14%	i	?	1	.	.
O=[N+]([O-])c1ccc(O)c(/C=N/Nc2ncnc3c2cnn3-c2ccccc2)c1	.	.	27%	-99*	1%	2.8µM*
CCOC(=O)C(=CNc1ccc(NC2=NCC(C)S2)cc1)C(=O)OCC (configuration not stated)	?	?	-14%	-66*	8%	?
C=CCNc1nc(-c2ccccc2)nc(-n2ccnc2)n1	.	.	-12%	11	-25%	2.5µM*
O=C(O)CCc1ccc(-c2ccccc2)n1CC1CCCO1 (configuration not stated)	?	.	-11%	23	0%	20%
COC1=C(Nc2ccc(C)cc2)C(=O)c2ccccc2C1=O	?	?	-15%	35	-9%	?
Cc1cc(C(=O)N/N=C/c2cccc(OC(=O)c3cccc(Br)c3)c2)n[nH]1	.	.	23%	-71*	-5%	4%
CC1CCN(CCNC(=O)c2ccc3c(=O)n(Cc4ccc(Cl)cc4)c(=S)[nH]c3c2)CC1	.	.	?	.	-11%	6.3µM*
SMILES	Vaccinia Venus	VACV mCherry inh	FMDV inh	HCMV inh	Sm TGR block	HCV inhibitor
CCc1ccc(C(=O)C(C)OC(=O)C2COc3ccccc3O2)cc1 (configuration not stated)	-12%	-15%	-7%	-98*	-1%	5%
Cc1ccc2nc(N(CCCN(C)C)C(=O)c3sc4ccccc4c3Cl)sc2c1	-20%	-27%	18µM*	-78*	?	?
O=C(COC(=O)CCOc1ccccc1)NCc1ccco1	1%	-6%	-20%	-12	35µM*	5%
Cn1nnc2cc(NC(=O)Nc3ccccc3F)ccc21	-10%	-4%	1%	40	.	.
COc1ccccc1CNc1nc(NCCOc2ccccc2Cl)c2sccc2n1	?	?	22µM*	-61*	.	.
CCN(c1ccccc1)S(=O)(=O)c1ccc(Cl)c(NC(=O)Nc2ccc(Cl)cc2C#N)c1	10µM*	11µM*	0%	?	5%	?
COc1ccc(NC(=O)NNc2cc(N3CCOCC3)nc(N3CCOCC3)n2)cc1	-7%	-20%	5%	-33	14%	-4%
O=C(NC(=S)NCc1ccco1)c1ccccc1	4%	-7%	0%	-17	2%	19%
Cc1ccc(C)c(OCC(O)CN2CCC(Cc3ccccc3)CC2)c1 (configuration not stated)	.	.	?	-111*	-4%	11%
Clc1ccc(-n2cnnn2)cc1	.	.	18%	6	4%	5%
COc1ccc(C=CC(=O)c2cc(O)ccc2O)cc1	-24%	7.9µM*	25%	?	.	?
CN(C)S(=O)(=O)Oc1ccsc1C(=O)Nc1cccc(Cl)c1Cl	-15%	i	-30%	-68*	-3%	?
CCCN(CC(=O)Nc1ccc(F)c(F)c1F)CC(=O)Nc1c(C)n(C)n(-c2ccccc2)c1=O	-11%	-13%	?	-69*	4%	-14%
CCCc1nc(SCC(=O)c2ccc(OC)cc2)c2c(=O)n(C)c(=O)n(C)c2n1	.	.	.	.	1%	13%
CCOc1ccc(C2OC34CCCCC3C(C#N)(C#N)C2(C#N)C(=N)O4)cc1OC (configuration not stated)	.	.	3%	.	50µM*	2%
Cc1ccc(-c2nc(CS(=O)CC(=O)N3CCC4(CC3)OCCO4)c(C)o2)cc1 (configuration not stated)	.	.	.	-23	45µM*	-16%
CCOC(=O)c1sc(N)c(C(=O)OCC)c1C	-28%	?	68%	-15	1%	-21%
Cc1ccc(OCC(=O)Nc2cc(Cl)ccc2-n2cncn2)c(C)c1	-18%	0%	15%	15	.	.
Cc1ccc(CNC(=O)c2cc(Cl)cc(Cl)c2)n1C	.	.	-23%	-8	32µM*	-12%
Cc1ccc(C)c(NC(=O)CSc2nnc(CSc3nc(C)cc(C)n3)n2Cc2ccco2)c1	.	.	1%	26	-66%	-29%
